Assay outcomes (PubChem BioAssay)
RGS7-Gao reg: regulators of human RGS7-Galphao interaction. P09471. Multiplexed bead flow cytometry, RGS7-Galphao binding; actives lie on both sides. binding response (% of control), % at 10 µM. 220,000 compounds, 0.35% hits. AID 1439; in the data active = binding response below about 49% or above about 150%; inconclusive = no clear call, values can overlap the other calls; inactive = in between;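 also: fluorescent Galphao held in activated GDP-AlF4 state binding bead-coupled RGS7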
Target sequence (P09471 whole entry, looked up): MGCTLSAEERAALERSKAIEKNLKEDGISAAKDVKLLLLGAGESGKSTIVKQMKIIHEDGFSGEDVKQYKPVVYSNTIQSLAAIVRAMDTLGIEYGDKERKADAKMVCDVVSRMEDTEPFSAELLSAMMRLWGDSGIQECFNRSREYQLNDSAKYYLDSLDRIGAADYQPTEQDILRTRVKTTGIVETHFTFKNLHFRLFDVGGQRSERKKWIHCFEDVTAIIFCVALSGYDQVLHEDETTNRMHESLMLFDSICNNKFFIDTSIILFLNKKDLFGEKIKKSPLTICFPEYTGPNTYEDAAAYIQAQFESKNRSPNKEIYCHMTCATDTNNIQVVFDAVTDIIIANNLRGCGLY
Avidin bead fluor: avidin bead compound fluorescence profile; Avidin beads, compound fluorescence 488/530 nm, flow cytometry; active compounds read high; fluorescence (KMESF) at 10 µM; 220,000 compounds, 0.38% hits; AID 1775; in the data active = fluorescence above about 47
RGS8-Gao: regulators of human RGS8-Galphao interaction | multiplexed bead flow cytometry, RGS8-Galphao binding; actives lie on both sides | response (percent of control binding), % at 10 µM | P09471 | 220,000 compounds, 0.34% hits; in the data active = response below about 60% or above about 140%; inactive = in between;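 also: Galphao activated as the GDP aluminium fluoride complex binding bead-coupled RGS8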
GSH fluor: GSH bead compound fluorescence profile | 190,000 compounds, 0.25% hits | AID 1776 | GSH beads flow cytometry, compound fluorescence 488/530 nm; active compounds read high | fluorescence (KMESF) at 10 µM; in the data active = fluorescence above about 89;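 also: glutathione beads carrying GST-tagged Bcl family fusion proteins plus one bare bead set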
RGS16-Gao HTS: regulators of human RGS16-Galphao interaction; 220,000 compounds, 0.38% hits; binding response (% of control), % at 10 µM; O15492+P09471; bead-based flow cytometry RGS16-Galphao binding, fluorescence; actives lie on both sides; AID 1441;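 also: Galphao activated by GDP with aluminum fluoride before binding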
Target sequence (O15492 whole entry, looked up): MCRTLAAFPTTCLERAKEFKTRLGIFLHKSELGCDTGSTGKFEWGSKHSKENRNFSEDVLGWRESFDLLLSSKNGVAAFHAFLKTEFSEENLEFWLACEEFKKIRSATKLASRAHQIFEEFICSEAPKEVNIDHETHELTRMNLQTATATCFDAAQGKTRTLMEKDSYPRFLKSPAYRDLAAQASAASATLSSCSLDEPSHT
Target sequence (P09471 whole entry, looked up): as the sequence (P09471 whole entry, looked up) above
RGS4-Gao reg: human RGS4-Galphao interaction regulation. Multiplexed bead flow cytometry, RGS4-Galphao binding; actives lie on both sides. binding response (% of control), % at 10 µM. 220,000 compounds, 0.33% hits; in the data active = binding response below about 49% or above about 150%; inactive = in between;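 also: fluorescent Galphao activated with aluminum fluoride binding bead-coupled RGS4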
RGS4-Gao HTS: modulates binding between human RGS4 and Galphao. 1,600 compounds, 99% hits. multiplexed bead flow cytometry, RGS–Galpha-o binding. shares compounds with RGS16-Gao HTS. RGS4–Galpha-o binding response, % at 10 µM. AID 1504;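 also: fluorescently labeled Galpha-o bound to GDP with aluminium fluoride binding biotinylated RGS beads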
Biotin-avidin: counter-screen: compounds disrupting biotin binding to avidin beads; shares compounds with RGS16-Gao HTS; 1,700 tested, under 10 active; streptavidin beads, fluorescein-biotin binding, flow cytometry; inhibition, % at 10 µM; AID 1783;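 active = inhibition above 50%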;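 also: median green fluorescence of gated singlet beads compared with DMSO control wells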
RGS8-Gao single: RGS8-Galphao interaction regulation, single point confirmation | shares compounds with RGS16-Gao HTS | bead-based flow cytometry RGS8-Galphao binding, fluorescence; actives lie on both sides | binding response (% of control), % at 10 µM | 1,700 compounds, 3% hits | AID 1836; in the data active = binding response below about 72% or above about 130%; inactive = in between;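 also: Galphao activated as GDP AlF4 complex before binding bead RGS8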
RGS7-Gao confirm: RGS7-Galphao interaction regulation, single point confirmation. AID 1837. response (percent of control binding), % at 10 µM. bead-based flow cytometry RGS7-Galphao binding; actives lie on both sides. shares compounds with RGS16-Gao HTS. 1,700 compounds, 7.8% hits; in the data active = response below about 75% or above about 130%; inactive = in between;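 also: fluorescent Galphao activated with GDP and aluminum fluoride binding bead-coupled RGS7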
RGS16-Gao single: confirmation of regulators of human RGS16-Galphao interaction; 1,700 compounds, 4% hits; response (% of control binding), % at 10 µM; shares compounds with RGS16-Gao HTS; AID 1838; bead-based flow cytometry, RGS16-Galphao binding; actives lie on both sides; in the data active = response below about 74% or above about 130%; inactive = in between;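 also: Galphao activated as the GDP aluminium fluoride complex binding bead-coupled RGS16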
RGS4-Gao confirm: confirmation of regulators of human RGS4-Galphao interaction; RGS4-Galphao binding, multiplexed bead flow cytometry; actives lie on both sides; 1,700 compounds, 4% hits; binding response (% of control), % at 10 µM; shares compounds with RGS16-Gao HTS; in the data active = binding response below about 74% or above about 130%; inactive = in between
RGS19-Gao conf: RGS19-Galphao interaction regulation, single point confirmation; bead-based flow cytometry RGS19-Galphao binding; actives lie on both sides; shares compounds with RGS16-Gao HTS; 1,700 compounds, 5% hits; response (percent of control binding), % at 10 µM; in the data active = response below about 50% or above about 160%; inactive = in between
Of the large screens only hits and unclear results are named; the others gave an inactive call (follow-up assays come after a bar, where shown); ! = not confirmed by another sample; [ ] = remark or other dose. A selection: hits, their analogues and other compounds. The true share with any hit is near 1.2%. Unless noted, no rule for the calls is given here.

CN(C)C(=O)C1CCC(=O)N1Cc1cccs1 (centres undefined)	none
Cc1cc(-c2ccn[nH]2)c(C)s1	none
COc1ccc(N(CC(=O)NCc2cccs2)S(=O)(=O)c2c(C)n[nH]c2C)cc1	RGS8-Gao 58, RGS16-Gao HTS 14 | RGS4-Gao HTS 75
C=CCC1(CC=C)CCCN1C(=O)CC1C(=O)NCCN1Cc1cccc(OC)c1OC (centres undefined)	none
C/C(=N\NC(=O)c1cc(C(C)C)[nH]n1)c1ccco1	RGS16-Gao HTS 190[activator] | RGS4-Gao HTS 102 | Biotin-avidin inactive | RGS8-Gao single inactive | RGS7-Gao confirm inactive | RGS16-Gao single inactive | RGS4-Gao confirm inactive | RGS19-Gao conf inactive
CCN(CC(=O)Nc1cc(Cl)ccc1OC)CC(=O)NC1CCS(=O)(=O)C1 (centres undefined)	RGS7-Gao reg inconclusive (no result: GSH fluor)
Cc1nn(C)c(C)c1C1C(C#N)=C(N)Oc2n[nH]c(C)c21 (centres undefined)	RGS8-Gao 140[activator], RGS16-Gao HTS 230[activator] | RGS4-Gao HTS 110 | Biotin-avidin inactive | RGS8-Gao single inactive | RGS7-Gao confirm inactive | RGS16-Gao single inactive | RGS4-Gao confirm inactive | RGS19-Gao conf inactive
Cc1ccc(-n2c(C)n[nH]c2=S)cc1C	none
COC(=O)NNC(=S)Nc1ccc(Br)cc1	none
CC1(C)OC(=O)C(=Cc2ccc(-c3ccc(S(N)(=O)=O)cc3)o2)C(=O)O1	none | Biotin-avidin inactive | RGS8-Gao single 72 | RGS7-Gao confirm inactive | RGS16-Gao single inactive | RGS4-Gao confirm inactive | RGS19-Gao conf 50
c1ccc(Nc2c3c(nc4ncnn24)CCC3)cc1	none (no result: RGS7-Gao reg, Avidin bead fluor, RGS8-Gao, RGS16-Gao HTS, RGS4-Gao reg) | Biotin-avidin inactive | RGS8-Gao single inactive | RGS7-Gao confirm 56 | RGS16-Gao single inactive | RGS4-Gao confirm 72 | RGS19-Gao conf inactive
O=C(Cc1ccc(Br)cc1)N(Cc1ccccc1)c1ccccn1	RGS7-Gao reg 151[activator], Avidin bead fluor 59 | RGS4-Gao HTS 112 | Biotin-avidin inactive | RGS8-Gao single inactive | RGS7-Gao confirm inactive | RGS16-Gao single inactive | RGS4-Gao confirm inactive | RGS19-Gao conf inactive
Nc1nc(-c2ccccc2)[nH]c(=O)c1N	none | Biotin-avidin inactive | RGS8-Gao single inactive | RGS7-Gao confirm inactive | RGS16-Gao single inactive | RGS4-Gao confirm inactive | RGS19-Gao conf inactive
COCCCNc1nc2ccccc2nc1NS(=O)(=O)c1ccc(C)cc1C	RGS7-Gao reg inconclusive (no result: GSH fluor)
COc1ccc(C(=O)C2CCCN(C(=O)c3ccc4cc[nH]c4c3)C2)c(C)c1 (centres undefined)	none
OCCNc1cnc2ccccc2n1	RGS7-Gao reg inconclusive
COc1ccccc1NC(=O)Cn1nc(Cc2cccnc2)c2ccccc2c1=O	RGS7-Gao reg inconclusive (no result: GSH fluor)
CCOC(=O)C1CCN(c2nc3ccccc3n2CC(=O)c2ccccc2)CC1	none
CCN(CC)S(=O)(=O)c1cc(C(=O)Oc2cccc(-c3cnc4ccccc4n3)c2)ccc1Br	RGS7-Gao reg -8.5, RGS8-Gao 11, RGS16-Gao HTS -29, RGS4-Gao reg -30 | Biotin-avidin inactive | RGS8-Gao single inactive | RGS7-Gao confirm inactive | RGS16-Gao single inactive | RGS4-Gao confirm inactive | RGS19-Gao conf inactive
Cc1cccc2sc(NC(=O)[C@@H]3CCCN3C(=O)c3cccs3)nc12	RGS16-Gao HTS 211[activator] | RGS4-Gao HTS 101 | Biotin-avidin inactive | RGS8-Gao single inactive | RGS7-Gao confirm inactive | RGS16-Gao single inactive | RGS4-Gao confirm inactive | RGS19-Gao conf inactive
CCCCn1c(SCC(=O)N2CCC(C)CC2)nc2cc(S(N)(=O)=O)ccc21	none
O=C(NCC1CCS(=O)(=O)C1)Oc1ccccc1 (centres undefined)	RGS16-Gao HTS 291[activator] | RGS4-Gao HTS 108 | Biotin-avidin inactive | RGS8-Gao single inactive | RGS7-Gao confirm inactive | RGS16-Gao single inactive | RGS4-Gao confirm inactive | RGS19-Gao conf inactive
CCN(c1ccccc1)S(=O)(=O)c1ccc(Cl)c(C(=O)N(CC2CCCO2)C2CCS(=O)(=O)C2)c1 (centres undefined)	RGS7-Gao reg inconclusive
C/C(=N/OC(=O)C1CC12CCC2)c1ccc(Br)cc1 (centres undefined)	none
CCNC(=O)c1ccccc1NC(=O)c1cccc(S(=O)(=O)N2CCOCC2)c1	RGS7-Gao reg -3.6, RGS8-Gao 6.6, RGS16-Gao HTS -4.5, RGS4-Gao reg -14 | Biotin-avidin inactive | RGS8-Gao single inactive | RGS7-Gao confirm inactive | RGS16-Gao single inactive | RGS4-Gao confirm inactive | RGS19-Gao conf inactive
O=C(NCC1CCCO1)c1csc(Nc2cccc3ccccc23)n1 (centres undefined)	none
O=C(CSc1nnc(CNc2ccc(F)cc2)o1)c1ccccc1	none
CCSC1=N/C(=C\c2ccc3c(c2)OCO3)C(=O)S1	none
CCOC(=O)c1cc(-c2cccs2)nc2c1c(C)nn2-c1ccccn1	none
Cn1cccc1C1Nc2ccccc2NC2=C1C(=O)CC(C)(C)C2 (centres undefined)	RGS8-Gao 58 | RGS4-Gao HTS 60 | Biotin-avidin inactive | RGS8-Gao single inactive | RGS7-Gao confirm inactive | RGS16-Gao single inactive | RGS4-Gao confirm inactive | RGS19-Gao conf inactive
